This is a sample that favours compounds with a hit; in the whole collection about 2.1% have one here.
NFkB binder: binds human NF-kappa-B p105 on microarray. AID 624139. Small molecule microarray, anti-His fluorescence binding. calls only. 17,000 compounds, 1.3% hits;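 active means spot fluorescence over background significantly raised, with a chance value under 7% in all four replicate spots of the compound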;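 further: probe protein is his-tagged human p50 processed subunit at 1 µg/ml; raw spot fluorescence signals with no normalization applied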
STAT3 binder: binds human STAT3 on microarray; P40763; Small molecule microarray, His-STAT3 binding, anti-His fluorescence; calls only; 17,000 compounds, 0.2% hits; AID 624138;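 active means compounds whose four printed spots each show fluorescence over background unusually high for their array block, chance value under 7%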
mut p53 SMM: mutant p53 (human) binding. small molecule microarray binding, anti-GST fluorescence. calls only. 17,000 compounds, 0.4% hits;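 active means compounds whose four printed spots each glow above background more than chance allows, each with a p-value under 7%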
Myc binder: binders of human c-Myc; calls only; 17,000 compounds, 1.5% hits; small molecule microarray, His-c-Myc binding, anti-His fluorescence; P01106;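 active means spot fluorescence over background with P-value below 7% in all four replicate spots, showing protein binding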;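 further: score is binary with 100 for all four spots passing and 0 otherwise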
Target sequence (P01106 whole entry, looked up): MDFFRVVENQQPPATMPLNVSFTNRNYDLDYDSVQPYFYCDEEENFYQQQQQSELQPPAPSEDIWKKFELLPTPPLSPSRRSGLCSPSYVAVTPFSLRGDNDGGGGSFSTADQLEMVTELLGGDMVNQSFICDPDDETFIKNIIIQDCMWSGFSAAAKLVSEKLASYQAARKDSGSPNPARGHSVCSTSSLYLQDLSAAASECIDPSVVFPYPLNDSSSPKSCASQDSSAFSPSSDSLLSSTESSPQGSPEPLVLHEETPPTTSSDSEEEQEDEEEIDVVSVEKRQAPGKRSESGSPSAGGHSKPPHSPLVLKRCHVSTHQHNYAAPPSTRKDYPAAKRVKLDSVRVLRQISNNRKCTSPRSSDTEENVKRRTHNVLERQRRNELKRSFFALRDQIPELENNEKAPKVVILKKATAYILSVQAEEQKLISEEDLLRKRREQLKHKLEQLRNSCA
An asterisk follows results filed as active.

`CS(=O)(=O)N(CC(=O)Nc1cc(Cl)ccc1Oc1ccccc1)C1CCCCC1` gave NFkB binder inactive, STAT3 binder inactive, mut p53 SMM inactive and Myc binder inactive.
For C[C@H](CO)N1C[C@H](C)[C@H](CN(C)C(=O)Nc2ccccc2)Oc2ncc(-c3cccc(C(F)(F)F)c3)cc2C1=O the results were NFkB binder active, STAT3 binder inactive, mut p53 SMM inactive and Myc binder active.
Screening CC(C)NC(=O)Nc1cccc2c1O[C@H](CN(C)Cc1ccc(Oc3ccccc3)cc1)[C@@H](C)CN([C@@H](C)CO)C2=O returned NFkB binder inactive, STAT3 binder inactive, mut p53 SMM inactive and Myc binder inactive.
`CNC[C@H]1Oc2c(NC(=O)Nc3c(C)noc3C)cccc2C(=O)N([C@@H](C)CO)C[C@H]1C` gave NFkB binder inactive, STAT3 binder inactive, mut p53 SMM inactive and Myc binder inactive.
`C[C@H](CO)N1C[C@H](C)[C@H](CN(C)C(=O)NC2CCCCC2)Oc2c(NC(=O)Nc3ccc(F)cc3)cccc2C1=O` gave NFkB binder inactive, STAT3 binder inactive, mut p53 SMM inactive and Myc binder inactive.
Screening COC(=O)c1c(NC(=O)CSc2nnc3ccccn23)sc(C)c1C returned NFkB binder inactive, STAT3 binder inactive, mut p53 SMM inactive and Myc binder inactive.
CN(C/C=C/c1ccccc1[N+](=O)[O-])CCc1ccccn1 was read as NFkB binder inactive, STAT3 binder inactive, mut p53 SMM inactive and Myc binder inactive.
Cc1nn(CC(=O)Nc2ccc3c(c2)nc(CN2CCCC2)n3C)c(=O)c2ccccc12 was read as NFkB binder inactive, STAT3 binder inactive, mut p53 SMM active and Myc binder active.
`Cc1cc(S(=O)(=O)NCC(=O)O)ccc1F` gave NFkB binder inactive, STAT3 binder inactive, mut p53 SMM inactive and Myc binder active.
`CCOC(=O)Cc1cc(=O)[nH]c(Nc2nc3ccccc3o2)n1` gave NFkB binder inactive, STAT3 binder inactive, mut p53 SMM active and Myc binder inactive.
`C[C@@H]1CN([C@@H](C)CO)C(=O)c2cccc(NC(=O)Nc3cccc4ccccc34)c2O[C@H]1CN(C)C(=O)Nc1ccc(C(F)(F)F)cc1` gave NFkB binder active, STAT3 binder inactive, mut p53 SMM inactive and Myc binder inactive.
C[C@@H]1CCCCO[C@@H](CN(C)C(=O)Nc2cccc3ccccc23)[C@H](C)CN([C@@H](C)CO)C(=O)c2cc(NC(=O)c3ccncc3)ccc2O1 was read as NFkB binder active, STAT3 binder inactive, mut p53 SMM inactive and Myc binder active.
C[C@H]1CN([C@@H](C)CO)C(=O)c2cccc(NC(=O)NC3CCCCC3)c2O[C@H]1CN(C)C(=O)Nc1ccc(C(F)(F)F)cc1 was read as NFkB binder inactive, STAT3 binder inactive, mut p53 SMM inactive and Myc binder inactive.
`CCCN(CCC)CC1CCCCN1CCNC(=O)N1c2ccccc2C(=O)Nc2cccnc21` (centres undefined) gave NFkB binder inactive, STAT3 binder inactive, mut p53 SMM active and Myc binder inactive.
For COc1ccc(NC(=O)Nc2ccc3c(c2)C(=O)N([C@H](C)CO)C[C@H](C)[C@@H](CN(C)Cc2ccc(Cl)c(Cl)c2)O3)cc1 the results were NFkB binder inactive, STAT3 binder inactive, mut p53 SMM inactive and Myc binder inactive.
CC1(C)CC[C@]2(C(=O)O)CC[C@]3(C)C(=CCC4[C@@]5(C)CC[C@H](O[C@@H]6O[C@H](C(=O)O)[C@@H](O[C@@H]7OC[C@@H](O)[C@H](O)[C@H]7O)[C@H](O)[C@H]6O)C(C)(C)C5CC[C@]43C)C2C1 (some centres undefined) was read as NFkB binder active, STAT3 binder inactive, mut p53 SMM inactive and Myc binder active.
C[C@@H]1CN([C@@H](C)CO)C(=O)c2cc(NC(=O)Nc3ccc(C(F)(F)F)cc3)ccc2O[C@@H](C)CCCCO[C@@H]1CN(C)CC1CCCCC1 was read as NFkB binder active, STAT3 binder inactive, mut p53 SMM inactive and Myc binder inactive.
`C[C@@H]1CCCCO[C@@H](CN(C)S(C)(=O)=O)[C@@H](C)CN([C@@H](C)CO)C(=O)c2cc(NS(=O)(=O)c3ccccc3)ccc2O1` gave NFkB binder inactive, STAT3 binder inactive, mut p53 SMM inactive and Myc binder inactive.
